Assay outcomes: PubChem, several laboratories
The list is not random: actives were taken first. Their share in the collection is about 1.8%.
Phagocyt inh = inhibitors of macrophage phagocytosis, primary screen, imaging, J774A.1 cells, IgG beads. J774A.1 macrophage IgG-bead phagocytosis. inhibition, % at 5 µM. 110,000 compounds, 0.07% hits. AID 1029, 2008;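 active = inhibition above the mean of the plate negative controls plus 5 SD, cut at about 13% in these data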;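 also: phagocytic index as fraction of beads internalized from green versus red external bead signal; plate controls were DMSO negative control for no effect and cytochalasin-D positive control for full effect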
SDO1 yeast rescue = growth rescue of sdo1-depleted yeast, primary screen, S. cerevisiae, bone marrow failure model | S. cerevisiae sdo1-depleted JHY4D growth rescue, OD600 30 h; hits give high values; pdr5 snq2 efflux-pump mutant strain | z-score at 10 µM | 140,000 compounds, 0.21% hits;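 active = z-score above 3 at both the 24 hr and the 30 hr optical density reads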;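 also: z-score against mean and SD of all compound wells on the same plate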
Measles CPE = compounds protecting cells from measles virus cytopathic effect, primary screen, measles RdRp inhibitor project, single point, MLSMR library, absorbance; protection (pct of control), % at 4 µM; Measles virus-infected cells, CPE protection; 140,000 compounds, 1.5% hits; in the data active = protection mostly above about 24%, no sharp cut-off; inactive = mostly below about 26%
SDO1 rescue DR = SDO1-depleted yeast growth rescue, concentration-response, diseases of bone marrow failure, JHY4D, OD600; 440 compounds, 44% hits; shares compounds with SDO1 yeast rescue; OD recovery (test concentration not listed); AID 949, 2007; S. cerevisiae JHY4D (SDO1-depleted) growth rescue, 30 h; hits give high values; efflux-deficient strain, SNQ2 and PDR5 mutated;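 active = yeast growth recovered at 30 hours, either rising with dose fitted slope above 0.001 or with average optical density gain above 0.07, some results past the limit were not filed as active; inactive = growth falling with dose or no effect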;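 also: gain in OD600 from 0 h to 30 h averaged across all seven doses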
* = called active by the depositor; . = no result shown.

SMILES | Phagocyt inh | SDO1 yeast rescue | Measles CPE | others
O=C(CN1CC(c2ccccc2)CC1=O)Nc1ccc(F)cc1 (configuration not stated) | . | 0.52 | 7.6
CCCC/C(=N\O)c1c[nH]c2ccccc12 | 4.4 | -0.63 | 15.6
Cc1ccc2nc3c(cc2c1)CC1(C(=O)N(C)C(=O)N(C)C1=O)C1COCCN31 (configuration not stated) | -0.6 | 1.18 | 5.9
NC(=O)CN1CC(c2ccccc2)CC1=O (configuration not stated) | -1.8 | 1.28 | 39.0*
CCOC(C(=O)OCCC[N+](C)(CC)CC)(c1ccccc1)c1ccccc1 | . | -0.24 | 10.7
C[C@H]1CCC[C@@H](O)CCC/C=C/c2cc(O)cc(O)c2C(=O)O1 | -0.4 | 0.16 | 117.1*
Cc1cc(C)n(CCOC(=O)C2C(C=C(Cl)Cl)C2(C)C)n1 (configuration not stated) | -1.5 | -1.24 | 12.3
C/C(=N\N1CCN(C)CC1)c1c(O)[nH]c(=O)[nH]c1=O | -0.6 | 0.2 | 1.8
CCC(C)N1C(=O)NC(=O)C2(Cc3cc(C)ccc3N(C)C2)C1=O (configuration not stated) | -0.5 | -0.42 | 33.9
Cc1sc2c(c1C)C(c1ccc(C(C)(C)C)cc1)=NCC(=O)N2CC(=O)Nc1nccs1 | . | -2.06 | 54.0*
COC(=O)CC1(CC(=O)OC)C(=O)NC(=O)NC1=O | -0.8 | 0.02 | 26.6
CN1CCN(c2ccc([N+](=O)[O-])c(N/N=C3\CN4CCC3CC4)c2)CC1 | . | 0.48 | 7.1
COc1cc(OC)cc(-n2nc(C(=O)N3CCC4(CC3)OCCO4)c3ccccc3c2=O)c1 | -2.9 | 0.38 | 51.9*
O=C(c1ccccc1)C(CN1CCCC1)c1ccccc1 (configuration not stated) | 4.1 | -1.59 | 22.1*
C[C@@H]1C(=O)O[C@@H]2[C@H](O)C34[C@@H]5OC(=O)C3(O[C@H]3OC(=O)[C@H](O)C34[C@H](C(C)(C)C)[C@H]5O)[C@@]12O (some centres not stated) | . | 1.12 | 20.4*
CCOC(=O)c1ccc(N=Cc2c(O)n(-c3ccccc3F)c(=S)[nH]c2=O)cc1 | 0.4 | 0.84 | 17.9
Cc1ccc2nc3c(cc2c1)CC1(C(=O)N(C)C(=O)N(C)C1=O)C1CCCCN31 (configuration not stated) | 1.1 | -1.83 | 34.1*
CCOP(=O)(OCC)C(NC(=O)c1cccc2ccccc12)C(Cl)(Cl)Cl (configuration not stated) | -3.9 | -0.1 | 20.3
COc1ccccc1N=Cc1c(O)n(C)c(=O)n(C)c1=O | 0.0 | 3.23* | 11.1 | SDO1 rescue DR=0.0833*
CCCCN1C(=O)NC(=O)/C(=C/c2cnc(SC)nc2)C1=O | -0.1 | -0.18 | 51.0*
CN1CCN(c2cc(N3CCCCCC3)c(F)cc2[N+](=O)[O-])CC1 | -3.8 | -0.02 | 6.6
O=c1[nH]c(=O)n(Cc2ccco2)c(O)c1C=NCCCn1ccnc1 | -0.6 | 0.26 | 5.1
CN(C)CCN=Cc1c(O)n(CCC2=CCCCC2)c(=O)[nH]c1=O | -0.4 | 1.09 | 33.0*
CCOP(=O)(CN(CC)CCNP(=O)(OCC)OCC)OCC | . | 1.2 | 0.3
O=c1[nH]c(=O)n(CCC2=CCCCC2)c(O)c1C=NCCCn1ccnc1 | -0.5 | -0.66 | 12.4
SMILES | Phagocyt inh | SDO1 yeast rescue | Measles CPE | others
CN1CC=C2C(C#N)=C(N)C(C#N)(C#N)C(c3ccncc3)C2C1 (configuration not stated) | 0.4 | 0.13 | 44.8*
CCN(CC)CCN=Cc1c(O)n(Cc2ccccc2)c(=O)[nH]c1=O | 103.8* | 0.34 | 6.3
CC1(C)COC(Nc2ccc(Cl)cc2)=N1 | 0.0 | 0.3 | 11.0
CCN(CC)CCOC(=O)c1ccc(N=Cc2c(O)[nH]c(=O)[nH]c2=O)cc1 | 0.0 | 0.73 | 60.1*
CS(=O)(=O)NCc1nnc2n1-c1ccc(Cl)cc1C(c1ccccc1)=NC2 | -1.9 | -0.8 | 27.8*
CN(C)S(=O)(=O)c1cc(NC(=O)COC(=O)Cc2ccccc2)ccc1Cl | -0.6 | 1.59 | 3.9
Cc1ccc(-n2nc(C)cc2NC(=O)COc2cc(C)cc3oc(=O)c4c(c23)CCC4)cc1 | -1.1 | -0.3 | 5.6
CCc1sc(C(=O)N2CCC3(CC2)OCCO3)cc1Br | -3.8 | 0.01 | 0.5
Cc1cccc(C)c1OP(N)(=O)OCC(F)(F)F (configuration not stated) | -0.5 | -0.41 | 30.4
C[C@H]1CCC[C@H](O)CCCCCc2cc(O)cc(O)c2C(=O)O1 | -0.5 | -0.03 | 25.9
CN(C(=O)Oc1ccc(Cl)c2cccnc12)c1ccccc1 | -4.5 | 0.35 | 30.9*
Cc1ccc(CNCCc2ccccc2F)cc1 | -3.2 | -0.12 | 2.7
COC(=O)c1ccc(NC(=O)CSc2nc3ccc(N4C(=O)C5C6C=CC(C6)C5C4=O)cc3s2)cc1 (configuration not stated) | -3.7 | -0.37 | 26.8
C[N+]12CCC(CC1)C(C(O)(c1ccccc1)c1cccs1)C2 (configuration not stated) | -0.2 | 0.56 | 7.7
CCS(=O)(=O)NCc1nnc2n1-c1ccc(Cl)cc1C(c1ccccc1)=NC2 | -4.4 | 0.7 | 5.8
CCC(CC)NC1CCCCC1OC (configuration not stated) | -11.3 | 0.1 | 26.4*
CC1(C)CC(=O)C(C2(O)C(=O)NC(=O)NC2=O)=C(O)C1 | -0.4 | 0.73 | 10.7
CCCCCCn1c(O)c(C=NCCN2CCOCC2)c(=O)[nH]c1=O | -3.5 | 2.47 | 2.3
COC(=NC1CCCC1)C(O)c1c[nH]c2ccccc12 (configuration not stated) | . | 0.72 | 11.5
O=P(O)(O)Cc1ccccc1OP(=O)(c1ccccc1)c1ccccc1 | -1.7 | -0.02 | 9.0
CCN(CC)CCCN=Cc1c(O)n(Cc2ccc(F)cc2)c(=O)[nH]c1=O | -0.7 | 0.94 | 8.0
Cn1c(O)c(/C=N/c2ccccn2)c(=O)n(C)c1=O | -0.2 | 1.27 | 33.7
O=C(NCc1ccc(C(=O)N2CCC3(CC2)OCCO3)cc1)c1cccc(Br)c1 | 1.4 | 0.65 | 26.1*
CSc1ncc(/C=C2/C(=O)NC(=O)N(C)C2=O)cn1 | -1.9 | 1.11 | 2.6
CCOC(=O)C(=CNc1ccc(C(O)(C(=O)OCC)C(F)(F)F)cc1C)C(=O)OCC (configuration not stated) | 1.2 | -0.26 | 8.0
SMILES | Phagocyt inh | SDO1 yeast rescue | Measles CPE | others
CCOC(=O)c1cc2c(cn1)[nH]c1ccccc12 | . | -0.14 | 34.9
O=C(Cc1ccccc1)OCCN1CCCCC1 | -1.2 | 0.58 | 3.4
COc1cccc(-n2nc(C(=O)N3CCC4(CC3)OCCO4)c3ccccc3c2=O)c1 | -3.1 | 0.47 | 26.6
CC[N+](C)(CC)CCCOC(=O)C(O)(c1ccccc1)C1CCCCC1 (configuration not stated) | . | 1.66 | 32.4*
Cc1sc2c(c1C)C(c1cccs1)=NCC(=O)N2CC(=O)NCc1cccs1 | -0.6 | -0.8 | 1.9
C1=C(CCNCc2ccccc2)CCCC1 | -0.7 | 0.63 | 35.1*
CN(C(=O)Oc1cccc2cccnc12)c1ccccc1 | 2.9 | 0.6 | 18.2
